This is part of a sample that, as a whole, favours compounds with a hit. Of some 83,000 tested, about 20% had one in any assay.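 Testing used 96-well plates and a 48-hour single-concentration exposure. Example: -40 means 40% of the starting cells died.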 A number with no mark means an inactive call. Activity calls are given as the source filed them.
Each compound was assayed on MOLT-4 leukemia (assay: NCI-60 one-dose screen, 48 h (100 = growth as untreated, 0 = no growth, -100 = all killed)). Details: 10 µM unless noted.
Method: Growth inhibition of the MOLT-4 human tumor cell line is measured as a screen for anti-cancer activity. Cells are grown in 96 well plates and exposed to the test compound for 48 hours. Compounds are tested at a single concentration, which is 10^-5 M for most compounds. The reported endpoint is percent growth (GI% or GIPRCNT), where numbers from 0 - 100% represent growth inhibition, and numbers from -100% - 0 represent cell death. For example, a value of 40 represents 60% growth inhibition. A value of 0 means no net growth occurred over the course of the experiment. A value of -40 indicates 40% of cells at the beginning of the experiment died by the end of the experiment. A value of -100 means all cells are dead at the end of the experiment.
NCI-60 Human Tumor Cell Lines Screen was performed using the standard one-dose NCI protocol, which is described in more detail at https://dtp.cancer.gov/discovery_development/nci-60/default.htm.
Compounds with GIPRCNT values below 10 were considered active. Activity score was based on GIPRCNT using the following formula: […]
Score is 0 for GIPRCNT values of 100 or above, 50 for GIPRCNT values of 0, and 100 for GIPRCNT values of -100.

| Compound | growth |
| --- | --- |
| COc1ccc(C(=O)OC2C(OC3C(O)COC(O[C@H]4C[C@H]5[C@@H]6CC=C7C[C@@H](O)CC[C@]7(C)[C@H]6CC[C@]5(C)[C@H]4[C@H](C)C(=O)CCC(C)C)C3OC(=O)C(C)C)OCC(O)C2O)cc1 (stereo not given in full) | -34.8% (active) |
| CCOC(=O)C1OC2(CCCC2)OC1C(=O)OCC (stereo not given) | 92.2% |
| COc1cc(C2CC(c3ccccc3)=NN2C=O)ccc1Oc1nc2c(c(=O)n(C)c(=O)n2C)n1C (stereo not given) | 62.2% |
| O=C(Nc1cccc(Cl)c1)Nc1ccccc1Cl | 75% |
| CCC(=O)NC1=C(Cl)C(=O)C(NC(=O)CC)=C(Cl)C1=O | -41.3% (active) |
| N=C(N)c1ccc(-c2ccc(-c3ccco3)o2)cc1F | 0.311% (active) |
| c1ccc2c(N=NSc3ncnc4nc[nH]c34)c3ccccc3nc2c1 | -17.4% (active) |
| O=C(N/N=C/c1ccc([N+](=O)[O-])o1)c1ccc(O)cc1 | 48.4% |
| CC(C)(C)[Si](C)(C)OC1[C@@H](O[Si](C)(C)C(C)(C)C)[C@@H](CNC(=O)NC(=O)NC(=O)CI)O[C@H]1n1cnc2c(NC(=O)Nc3ccccc3)ncnc21 (stereo not given in full) | 29.6% |
| O=C(Nc1ccc(Br)cc1)Nc1cccc(Br)c1 | 1.92% (active) |
| COc1ccc(-c2cc(C(=O)Nc3ccc(C)cc3)nc3[nH]c(=O)sc23)cc1 | 81.5% |
| O=C(/C=C/c1ccccc1Br)c1cccc(OCCCCOc2cccc(C(=O)/C=C/c3ccccc3Br)c2)c1 | 91.6% |
| CSc1ccc(/C=C2\C=C(CC(=O)NCc3ccc(C(=O)c4ccccc4)cc3)c3cc(F)ccc32)cc1 | 9.47% (active) |
| CCN(CC)CC(=O)Nc1c(C)cc(C(=O)NN)cc1C | 85.2% |
| CCN(CC)CCNC(=O)n1cc(-c2ccncc2)c(-c2cc(Cl)cc(OC)c2)n1 | 82.1% |
| O=C1/C(=C/N2N=C(c3ccc(Cl)cc3)CC2c2ccccc2O)SC(=S)N1c1cccc(C(F)(F)F)c1 (stereo not given) | 8.36% (active) |
| CCN(CC)CCCC(C)Nc1c(-c2ccccc2)cnc2cc(Cl)ccc12 (stereo not given) | 48.5% |
| COc1cc(OC)c(Cl)cc1N | 108% |
| CCCCOc1nc2ccccc2cc1/C=C/c1cc(/C=C/c2cc3ccccc3nc2OCCCC)n(-c2ccccc2)n1 | 99% |
| O=C(Nc1ccccc1)c1cc2ccccc2s1 | 83.3% |

| Compound | growth |
| --- | --- |
| O=C(O)C(CCc1ccccc1)NCc1ccccc1 (stereo not given) | 108% |
| CCOc1cc(/C=N\NC(=O)C[N+](C)(C)C)ccc1O | 28.5% |
| Cn1c(=O)c2c(nc(N/N=C/c3ccccc3Cl)n2C)n(C)c1=O | 95.7% |
| O=C(CCl)Nc1cc(O)c2c(c1)C(=O)c1cccc(O)c1C2=O | -56.3% (active) |
| COC1(OC)C2(Cl)CCC1(Cl)C(Cl)=C2Cl | 105% |
| O=C(Nc1ccc(Cl)cc1)c1cc(-c2ccc(Cl)cc2)c2sc(=O)[nH]c2n1 | -24.2% (active) |
| CCCCCCCCCCCCNC(=O)N[C@H](C(=O)N[C@H]1/C=C/CCNC(=O)/C=C/[C@H](C)NC1=O)C(C)C | -29% (active) |
| COc1cc2ccc(C(C)=O)cc2cc1OC | 127% |
| CCOC(=O)C#Cc1c(C(=O)OCC)nnn1[C@@H]1O[C@H](COC(C)=O)[C@@H](OC(C)=O)[C@H]1OC(C)=O | 79.9% |
| Cc1c(C(=O)Nc2ccccc2F)sc2c(=O)[nH]cnc12 | 82% |
| Clc1ccc(-c2nc(-c3cccs3)no2)cc1 | 96.3% |
| O=[N+]([O-])c1ccc(N/N=C/c2ccccc2O)nc1 | 14.3% |
| O=[N+]([O-])c1ccc(N/N=C\c2ccc(O)cc2O)nc1 | 13.6% |
| O=C(Nc1cccc(C2=NCCN2)c1)c1ccc(N=Nc2ccc(C(=O)Nc3cccc(C4=NCCN4)c3)cc2)cc1 | 80.9% |
| COc1cnc2c(c1)C(=O)c1c-2n(CCCN2CCN(C)CC2)c(=O)c2cc(Cl)ccc12 | -36.6% (active) |
| CC1CCN(CCCCCOc2ccc3oc4ccc(Cl)cc4c(=O)c3c2)CC1 | 26.6% |
| O=C(CCCN1CCC(O)(c2ccc(Br)cc2)CC1)c1ccc(F)cc1 | 60.3% |
| CCN(CC)CCCC(C)Nc1ccnc2ccc(Oc3ccccc3)cc12 (stereo not given) | 62.6% |
| CC(=O)O[C@@H]1CC2C(C)(C)CCCC2(C)C2=C1C(=O)C(C(C)C)=CC2=O (stereo not given in full) | 9.69% (active) |
| CC1=CC(=O)OC1C/C=C(\C)CCC1[C@@]2(C)CCC[C@@](C)(C(=O)O)C2CC[C@@]1(C)O (stereo not given in full) | 114% |
